# Source: the supplement of paper PMC4466140
# B1: unnamed (peptide)
# chain: TKRKRPARLIFYDSK
# Key:
# Experiment in all cases: SPOT peptide array binding signal intensity (averaged, normalized) (arbitrary units (background-subtracted, floor 0; scale differs between SH3 domains)); higher = stronger binding of the SH3 domain to the peptide
# AgAbp1 = target: AgAbp1
# In short: (§1)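 Cellulose membranes carried synthetic 15-mer peptides with cysteines swapped for serines. These were incubated overnight at 4°C with 10 μg/ml of GST-fused SH3 domains from four yeast species in TBS-based blocking buffer. Binding signal, detected with anti-GST antibody and quantified in Genespotter, is the normalized, background-subtracted spot intensity averaged over replicates, in arbitrary units specific to each domain.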
# AgBbc1 = target: AgBbc1
# In short: as §1
# AgBem1-D1 = target: AgBem1-D1
# In short: as §1
# AgBzz1-D1 = target: AgBzz1-D1
# In short: as §1
# AgBzz1-D2 = target: AgBzz1-D2
# In short: as §1
# AgCyk3 = target: AgCyk3
# In short: as §1
# AgFus1 = target: AgFus1
# In short: as §1
# AgHof1 = target: AgHof1
# In short: as §1
# AgHse1 = target: AgHse1
# In short: as §1
# AgLsb1 = target: AgLsb1
# In short: as §1
# AgLsb4 = target: AgLsb4
# In short: as §1
# AgMyo5 = target: AgMyo5
# In short: as §1
# AgNbp2 = target: AgNbp2
# In short: as §1
# AgRvs167 = target: AgRvs167
# In short: as §1
# AgSho1 = target: AgSho1
# In short: as §1
# AgSla1-D1-D2 = target: AgSla1-D1-D2
# In short: as §1
# AgSla1-D3 = target: AgSla1-D3
# In short: as §1
# CaAbp1-D1 = target: CaAbp1-D1
# In short: as §1
# CaAbp1-D2 = target: CaAbp1-D2
# In short: as §1
# CaBbc1 = target: CaBbc1
# In short: as §1
# CaBem1-D1 = target: CaBem1-D1
# In short: as §1
# CaBzz1-D1 = target: CaBzz1-D1
# In short: as §1
# CaBzz1-D2 = target: CaBzz1-D2
# In short: as §1
# CaCyk3 = target: CaCyk3
# In short: as §1
# CaFus1 = target: CaFus1
# In short: as §1
# CaHof1 = target: CaHof1
# In short: as §1
# CaHse1 = target: CaHse1
# In short: as §1
# CaLsb1 = target: CaLsb1
# In short: as §1
# CaLsb4 = target: CaLsb4
# In short: as §1
# CaMyo5 = target: CaMyo5
# In short: as §1
# CaNbp2 = target: CaNbp2
# In short: as §1
# CaRvs167 = target: CaRvs167
# In short: as §1
# CaRvs167-3 = target: CaRvs167-3
# In short: as §1
# CaSho1 = target: CaSho1
# In short: as §1
# CaSla1-D1-D2 = target: CaSla1-D1-D2
# In short: as §1
# CaSla1-D3 = target: CaSla1-D3
# In short: as §1
# ScAbp1 = target: ScAbp1
# In short: as §1
# ScBbc1 = target: ScBbc1
# In short: as §1
# ScBem1-D1 = target: ScBem1-D1
# In short: as §1
# ScBzz1-D1 = target: ScBzz1-D1
# In short: as §1
# ScBzz1-D2 = target: ScBzz1-D2
# In short: as §1
# ScCyk3 = target: ScCyk3
# In short: as §1
# ScFus1 = target: ScFus1
# In short: as §1
# ScHof1 = target: ScHof1
# In short: as §1
# ScHse1 = target: ScHse1
# In short: as §1
# ScLsb1 = target: ScLsb1
# In short: as §1
# ScLsb2 = target: ScLsb2
# In short: as §1
# ScLsb3 = target: ScLsb3
# In short: as §1
# ScLsb4 = target: ScLsb4
# In short: as §1
# ScMyo3 = target: ScMyo3
# In short: as §1
# ScMyo5 = target: ScMyo5
# In short: as §1
# ScNbp2 = target: ScNbp2
# In short: as §1
# ScPex13 = target: ScPex13
# In short: as §1
# ScRvs167 = target: ScRvs167
# In short: as §1
# ScSho1 = target: ScSho1
# In short: as §1
# ScSla1-D1-D2 = target: ScSla1-D1-D2
# In short: as §1
# ScSla1-D3 = target: ScSla1-D3
# In short: as §1
# SpAbp1-D1 = target: SpAbp1-D1
# In short: as §1
# SpBbc1 = target: SpBbc1
# In short: as §1
# SpBzz1-D1 = target: SpBzz1-D1
# In short: as §1
binder,measurement,setting,value
B1,SPOT peptide array binding signal intensity,AgAbp1,113
same,SPOT peptide array binding signal intensity,AgBbc1,40.2
same,SPOT peptide array binding signal intensity,AgBem1-D1,82
same,SPOT peptide array binding signal intensity,AgBzz1-D1,26
same,SPOT peptide array binding signal intensity,AgBzz1-D2,20
same,SPOT peptide array binding signal intensity,AgCyk3,13.5
same,SPOT peptide array binding signal intensity,AgFus1,436
same,SPOT peptide array binding signal intensity,AgHof1,20.5
same,SPOT peptide array binding signal intensity,AgHse1,696
same,SPOT peptide array binding signal intensity,AgLsb1,3.5
same,SPOT peptide array binding signal intensity,AgLsb4,122
same,SPOT peptide array binding signal intensity,AgMyo5,≤ 0
same,SPOT peptide array binding signal intensity,AgNbp2,236
same,SPOT peptide array binding signal intensity,AgRvs167,3.67
same,SPOT peptide array binding signal intensity,AgSho1,94.5
same,SPOT peptide array binding signal intensity,AgSla1-D1-D2,1050
same,SPOT peptide array binding signal intensity,AgSla1-D3,1.25
same,SPOT peptide array binding signal intensity,CaAbp1-D1,717
same,SPOT peptide array binding signal intensity,CaAbp1-D2,662
same,SPOT peptide array binding signal intensity,CaBbc1,66.5
same,SPOT peptide array binding signal intensity,CaBem1-D1,16
same,SPOT peptide array binding signal intensity,CaBzz1-D1,108
same,SPOT peptide array binding signal intensity,CaBzz1-D2,40.2
same,SPOT peptide array binding signal intensity,CaCyk3,119
same,SPOT peptide array binding signal intensity,CaFus1,876
same,SPOT peptide array binding signal intensity,CaHof1,1.5
same,SPOT peptide array binding signal intensity,CaHse1,36.8
same,SPOT peptide array binding signal intensity,CaLsb1,1.5
same,SPOT peptide array binding signal intensity,CaLsb4,85
same,SPOT peptide array binding signal intensity,CaMyo5,3.5
same,SPOT peptide array binding signal intensity,CaNbp2,450
same,SPOT peptide array binding signal intensity,CaRvs167,19.8
same,SPOT peptide array binding signal intensity,CaRvs167-3,240
same,SPOT peptide array binding signal intensity,CaSho1,605
same,SPOT peptide array binding signal intensity,CaSla1-D1-D2,1
same,SPOT peptide array binding signal intensity,CaSla1-D3,25
same,SPOT peptide array binding signal intensity,ScAbp1,26
same,SPOT peptide array binding signal intensity,ScBbc1,22
same,SPOT peptide array binding signal intensity,ScBem1-D1,22.5
same,SPOT peptide array binding signal intensity,ScBzz1-D1,12
same,SPOT peptide array binding signal intensity,ScBzz1-D2,22
same,SPOT peptide array binding signal intensity,ScCyk3,62
same,SPOT peptide array binding signal intensity,ScFus1,354
same,SPOT peptide array binding signal intensity,ScHof1,0.5
same,SPOT peptide array binding signal intensity,ScHse1,1060
same,SPOT peptide array binding signal intensity,ScLsb1,5.5
same,SPOT peptide array binding signal intensity,ScLsb2,5
same,SPOT peptide array binding signal intensity,ScLsb3,239
same,SPOT peptide array binding signal intensity,ScLsb4,13
same,SPOT peptide array binding signal intensity,ScMyo3,2.5
same,SPOT peptide array binding signal intensity,ScMyo5,3
same,SPOT peptide array binding signal intensity,ScNbp2,975
same,SPOT peptide array binding signal intensity,ScPex13,3.5
same,SPOT peptide array binding signal intensity,ScRvs167,23.8
same,SPOT peptide array binding signal intensity,ScSho1,382
same,SPOT peptide array binding signal intensity,ScSla1-D1-D2,198
same,SPOT peptide array binding signal intensity,ScSla1-D3,13.2
same,SPOT peptide array binding signal intensity,SpAbp1-D1,190
same,SPOT peptide array binding signal intensity,SpBbc1,3
same,SPOT peptide array binding signal intensity,SpBzz1-D1,77.5
